Assay results as given in PubChem BioAssay.
Unmarked numbers belong to inactive results.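 Rule for the calls: active = z-score of at least 1.8 in each of two replicates, scored against plate mean and spread of sample wells; inactive = the rest.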

Experiment: galactose survival enhancers in mitochondrial complex I cybrids – cell-based, galactose medium, ATP luminescence, primary screen (AID 1645843);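 note: positive z means more ATP and so rescue of galactose-driven cybrid death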
Settings: complex I mutant cybrid cells, 72 h, active compounds read high

Row | Compound | z-score
1 | C[C@H](N)Cc1cccc(C(F)(F)F)c1 | 0.04
2 | C=CCN1C[C@@H](C)N([C@H](c2ccc(C(=O)N(CC)CC)cc2)c2cccc(OC)c2)C[C@@H]1C | -0.39
3 | N#CC(=Cc1ccc(O)c(O)c1)C(N)=S | -0.465
4 | N[C@@]1(C(=O)O)CC[C@@H](C(=O)O)C1 | 0.225
5 | CCNC(=O)[C@H]1O[C@@H](n2cnc3c(N)ncnc32)C(O)[C@H]1O (some centres undefined) | 0.625
6 | O=C(NC1CN2CCC1CC2)c1cc2ccoc2cn1 (centres undefined) | 0.38
7 | C[C@@H]1O[C@H](C[N+](C)(C)C)C[C@H]1O | 0.675
8 | C=CCN1CCC23c4c5ccc(O)c4O[C@H]2C(=O)CC[C@@]3(O)C1C5 (some centres undefined) | 0.37
9 | CC(N)c1cccc(Cl)c1Cl (centres undefined) | 0.12
10 | CN1CCC[C@@H]1Cc1c[nH]c2ccc(Nc3ncccc3[N+](=O)[O-])cc12 | -0.89
11 | Oc1ccc2c3c1O[C@H]1c4[nH]c5ccccc5c4C[C@@]4(O)C(C2)N(CC2CC2)CCC314 (some centres undefined) | -0.835
12 | COc1cc(C(O)CN)ccc1O (centres undefined) | 0.4
13 | C[C@@H]1O[C@@H](O[C@H]2C[C@@H](O)[C@]3(CO)[C@@H]4C(CC[C@]3(O)C2)[C@@]2(O)CC[C@H](C3COC(=O)C3)[C@@]2(C)C[C@H]4O)[C@H](O)[C@H](O)[C@H]1O (some centres undefined) | -0.995
14 | CN1CC[C@@]2(C)c3cc(OC(=O)Nc4ccccc4)ccc3N(C)[C@@H]12 | -0.985
15 | c1ccc2cc(CC3=NCCN3)ccc2c1 | 0.28
16 | CC(C)(C)OC(=O)NC1[C@H]2CNC[C@@H]12 (some centres undefined) | 0.37
17 | NC1CC1c1ccccc1 (centres undefined) | 0.355
18 | NC(CCP(=O)(O)O)C(=O)O (centres undefined) | 0.32
19 | COc1ccc2c(c1)C13CCCCC1C(C2)N(C)CC3 (centres undefined) | -0.635
20 | C=CCN1CC[C@]23CCCCC2[C@H]1Cc1ccc(O)cc13 (some centres undefined) | -0.095
21 | O=C1CC[C@@]2(O)C3Cc4ccc(O)c5c4C2(CCN3CC2CC2)[C@H]1O5 (some centres undefined) | 0.445
22 | NC(CP(=O)(O)O)C(=O)O (centres undefined) | 0.29
23 | C[C@]12Cc3cn4c(nc3C=C1CCC1C2CC[C@@]2(C)[C@H]1CC[C@@]2(O)C#N)nc1ccccc14 (some centres undefined) | -0.25
24 | CCCCCCCCCCCCCC(=O)O[C@@H]1[C@@H](C)[C@@]2(O)[C@@H](C=C(CO)C[C@@]3(O)C(=O)C(C)=C[C@@H]23)C2C(C)(C)[C@@]21OC(C)=O (some centres undefined) | -1.38
